This is an account of results in PubChem BioAssay (NCATS).

Unmarked numbers belong to inactive results. Inconclusive results are not listed. Activity calls are given as the source filed them. Unless noted, calls come from the whole dose curve; as a rule, active = well fitted curve in the direction sought with a large enough effect; inconclusive = small, poorly fitted or top-dose-only effect, or another doubt; inactive = no such curve, though single readings can be large; an effect the other way counts as inactive or inconclusive.

Assay [1] addresses Glucocorticoid receptor (Homo sapiens) (UniProt P04150). Briefly: GR-GFP Redistribution (AID 450;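 active = compounds whose dose series gives a full or clear partial fitted curve of increased nuclear translocation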; note: potency is the fitted concentration of half-maximal effect). Particulars: U2OS GR-GFP nuclear translocation, laser cytometry, 2 h.
For assay [2], the target named is 3',5'-cyclic-AMP phosphodiesterase 4B (Homo sapiens) (UniProt Q07343). Briefly: qHTS Assay for Inhibitors of PDE-IV (AID 607; active = well fitted activation curve with a large enough effect in the main read-out, with a control signal flat, not every such curve was filed as active; note: % of control where 0% means no effect). The settings on record: HEK293 ACTOne CNG channel cells, membrane potential fluorescence; series mostly up to 22.9 µM. Summed up:
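ACTOne HEK293 cells carry a modified cAMP-gated CNG channel and express endogenous PDE4; plated 1000 cells/well, compounds up to 22.9 uM final. Membrane-potential dye fluorescence (ex 535/em 590) was read; parental cells received 10 uM forskolin + 100 uM RO 20-1724.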
A general note: Quantitative high-throughput screening tests each substance at several concentrations.

The nature of assay [3]: Cell Viability - N2a (AID 540).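 Note: plate controls were DMSO alone for no effect and tamoxifen control for full effect; nearly all actives have a fitted effect of over 45% in size.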 The settings on record: N2a mouse neuroblastoma cell viability; at 92.2 µM (top of the series). A digest of the protocol:
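Luminescent ATP signal (CellTiter-Glo, 20 min at room temperature) served as the viability read-out after N2a cells were treated with compounds for 40 hours at 37 °C. Concentration-response data were fitted to the Hill equation for AC50.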

Assay [4] can be described thus: Cell Viability - NIH 3T3 (AID 541).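 Note: plate controls were DMSO alone for no effect and tamoxifen positive control for full effect; nearly all actives have a fitted effect of over 25% in size.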 Particulars: NIH 3T3 cell viability, qHTS; series mostly up to 92.2 µM. Summed up: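 Luminescent ATP signal (CellTiter-Glo) served as the viability read-out after NIH 3T3 cells were exposed to compounds over a concentration range for 40 hr at 37 °C. Hill-equation modelling of concentration-response data gave AC50.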
Assay [5] in a line: Cell Viability - H-4-II-E (AID 543). Note: nearly all actives have a fitted effect of over 35% in size. Note: potency is the fitted concentration of half-maximal effect. The settings on record: H-4-II-E rat hepatoma viability; series mostly up to 92.2 µM. Summed up:
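Luminescent ATP signal (CellTiter-Glo) served as the viability read-out, with cytotoxicity seen as a concentration-dependent ATP drop. Cells were treated for 40 hours in complete medium. AC50 values derive from Hill-equation modelling.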

The nature of assay [6]: Cell Viability - SH-SY5Y (AID 544). Note: nearly all actives have a fitted effect of over 55% in size. The settings on record: SH-SY5Y neuroblastoma cell viability; at 92.2 µM (top of the series). Summed up:
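Luminescent ATP read-out (CellTiter-Glo) measures loss of viable SH-SY5Y neuroblastoma cells after 40 hr compound exposure at 37 °C. AC50 values derive from standard Hill modelling of qHTS concentration-response data.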

Assay [7] in a line: Cell Viability - Renal Proximal Tubule (AID 545). Note: nearly all actives have a fitted effect of over 40% in size. The settings on record: renal proximal tubule cells viability, primary cells of rat origin; series mostly up to 91.7 µM. A digest of the protocol: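 Rat kidney proximal tubule cells, freshly isolated; 1000 cells/well, 5 hr settle, compound 40 hr 37 °C. CellTiter-Glo 20 min RT, luminescence read. AC50 by standard Hill fit.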
The nature of assay [8]: Cell Viability - Mesenchymal (AID 546).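 Note: cells exposed to compound for 40 hours before reading.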 The settings on record: mesenchymal cells viability, qHTS; at 91.7 µM (top of the series). Summed up: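 Human kidney mesenchymal cells from normal renal glomeruli, 1000 cells/well, rested 5 hr at 37 °C, then treated 40 hr at 37 °C in complete medium. Cellular ATP read by CellTiter-Glo luminescence; AC50 from Hill-equation fits.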
Assay [9] in a line: Cellular Toxicity (caspase-3) HepG2 (AID 654).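 Note: cells exposed to compound for 16 hours before reading; 0% = DMSO alone and 100% = caspase signal from 100 µM tamoxifen.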 The settings on record: HepG2 caspase-3 activation, luminescence, 0% = DMSO only, 100% = tamoxifen; series mostly up to 92.2 µM. Summed up:
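Cells plated 5 hr at 37 °C, compound added, incubated 16 hr at 37 °C. Caspase-Glo 3/7 reagent followed, 20 min at room temperature, then luminescence read. Activation scored as signal increase; AC50 from Hill fit.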

Assay [10] is described as follows: Cellular Toxicity (caspase-3) Jurkat (AID 655).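 Note: cells exposed to compound for 16 h at 37 °C before reading.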 The settings on record: Jurkat caspase-3 activation, luminescence; caspase-3 activation: at 92.2 µM (top of the series), DMSO = 0%, tamoxifen = 100%. Summed up: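 Luminescent caspase-3/7 readout (aminoluciferin substrate cleavage) in human T-cell leukemia Jurkat cells after 16 hr compound exposure. Concentration-response normalized to DMSO and 100 uM tamoxifen; AC50 by standard Hill equation.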

Assay [11] can be described thus: Cellular Toxicity (caspase-3) HUV-EC-C (AID 656). Particulars: HUV-EC-C cells, caspase-3 activation (apoptosis), vehicle = 0, 100 µM tamoxifen = 100%; series mostly up to 92.2 µM. Summed up:
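Luminescent caspase-3/7 activation (aminoluciferin substrate cleavage) in HUV-EC-C cells after 16 hr compound exposure, 37°C. Signal normalized to DMSO basal and 100 uM tamoxifen as 100%; AC50 from concentration-response fitted with the Hill equation.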

Assay [12] can be described thus: Cellular Toxicity (caspase-3) SHSY5Y (AID 657). The settings on record: SH-SY5Y caspase-3 activation, DMSO zero, 10 µM staurosporine = 100%; series mostly up to 91.7 µM. A digest of the protocol:
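Luminescent caspase-3/7 readout (aminoluciferin release) in SH-SY5Y cells after 16 h compound exposure in complete medium. Activity scaled between DMSO basal and 10 uM staurosporine as 100%; concentration-response fitted to Hill equation for AC50.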

Assay [13] in a line: Cellular Toxicity (caspase-3) BJ (AID 658). Particulars: BJ fibroblasts, luminescence, normalized: DMSO 0%, staurosporine 100%; series mostly up to 91.7 µM. A digest of the protocol: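 BJ human foreskin fibroblasts, 1000 cells/well, treated 16 hours at 37 °C in complete medium; caspase 3/7 activity by Caspase-Glo luminescence after 1 hr at room temperature. Normalized to DMSO and 10 uM staurosporine; AC50 from Hill fits.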

The nature of assay [14]: Cellular Toxicity (caspase-3) MRC-5 (AID 659). Particulars: MRC-5 cells, luminescence, normalized: DMSO 0%, 10 µM staurosporine 100%; series mostly up to 91.7 µM. A digest of the protocol:
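MRC-5 human normal lung fibroblasts, 1500 cells/well, treated 16 h at 37 °C in complete medium. Caspase 3/7 measured by Caspase-Glo luminescence after 1 h at room temperature. Normalized to DMSO and 10 uM staurosporine; AC50 from Hill fit.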

A short description of assay [15]: Cellular Toxicity (caspase-3) Mesangial (AID 660).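 Note: combined caspase 3 and 7 activity read by Caspase-Glo luminescence.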 Particulars: mesangial cells, normalized: DMSO 0%, 100 µM tamoxifen 100%; series mostly up to 91.7 µM. A digest of the protocol: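 Mesangial cells, 1000/well, 5 h settle at 37 °C; compound 16 h, 37 °C; Caspase-Glo 3/7 reagent 20 min RT; luminescence. Norm.: DMSO = 0%, tamoxifen 100 uM = 100%. AC50, Hill fit.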

A short description of assay [16]: Cellular Toxicity (caspase-3) SK-N-SH (AID 661). The settings on record: SK-N-SH caspase-3 activation, qHTS, DMSO as zero, staurosporine as full; series mostly up to 91.7 µM. Summed up: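 Human neuroblastoma SK-N-SH, 1500 cells/well, 5 hr pre-incubation, then compound 16 hr, 37 °C. Caspase-Glo 3/7 reagent, 1 hr RT, luminescence. Norm. to DMSO/10 uM staurosporine; Hill-fit AC50.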

Assay [17] is described as follows: Cellular Toxicity (caspase-3) H-4-II-E (AID 663).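 Note: cells exposed to compound for 16 hr before readout.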 Particulars: H-4-II-E rat hepatoma, scaled: DMSO 0%, 100 µM tamoxifen 100%; series mostly up to 92.2 µM. A digest of the protocol:
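Rat hepatoma H-4-II-E cells (1500/well) plated 5 hr, then exposed to compound titrations for 16 hr at 37 °C. Caspase-Glo 3/7 luminescence read after 20 min at RT; data normalized to DMSO and 100 uM tamoxifen, AC50 from Hill fits.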

Assay [18] can be described thus: Cellular Toxicity (caspase-3) Hek293 (AID 664).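 Note: cells exposed to compound for 16 h at 37 °C before readout.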 Particulars: HEK293 caspase-3 activation, DMSO = 0%, 100 µM tamoxifen = 100%; series mostly up to 92.2 µM. A digest of the protocol: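 Cells plated, 5 hr at 37 °C; compounds added; 16 hr at 37 °C; Caspase-Glo 3/7 reagent, 20 min RT; luminescence read. Activation expressed relative to DMSO and 100 uM tamoxifen, AC50 by Hill model.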

The nature of assay [19]: Cellular Toxicity (caspase-3) N2a (AID 665).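 Note: compound exposure lasted 16 h at 37 °C before readout.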 The settings on record: N2a cells, luminescence, normalized: DMSO 0%, 10 µM staurosporine 100%; series mostly up to 92.2 µM. Summed up: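 N2a cells, 1500/well, 5 h settle at 37 °C; cpd 16 h, 37 °C; Caspase-Glo 3/7, 1 h RT; luminescence. Norm: DMSO = 0, 10 uM staurosporine = 100%. AC50, Hill fit.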
Assay [20] concerns the target Glucocorticoid receptor (Homo sapiens) (UniProt P04150). Nature of the assay: GR-EFC Redistribution (AID 451; calls by dose curve; note: potency is the fitted concentration of half-maximal effect). Particulars: CHO-K1 GR-EFC translocation, beta-gal luminescence, 2 h. A digest of the protocol: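 CHO-K1 cells expressing nuclear EA and GR-ED fragments of b-gal; compounds titrated up to 46 uM final, 2 h at 37 C. GR nuclear translocation read as complemented b-gal luminescence after 1 h RT detection.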

Chain of Glucocorticoid receptor (Homo sapiens) (P04150 whole entry, looked up, the tested form may be a part): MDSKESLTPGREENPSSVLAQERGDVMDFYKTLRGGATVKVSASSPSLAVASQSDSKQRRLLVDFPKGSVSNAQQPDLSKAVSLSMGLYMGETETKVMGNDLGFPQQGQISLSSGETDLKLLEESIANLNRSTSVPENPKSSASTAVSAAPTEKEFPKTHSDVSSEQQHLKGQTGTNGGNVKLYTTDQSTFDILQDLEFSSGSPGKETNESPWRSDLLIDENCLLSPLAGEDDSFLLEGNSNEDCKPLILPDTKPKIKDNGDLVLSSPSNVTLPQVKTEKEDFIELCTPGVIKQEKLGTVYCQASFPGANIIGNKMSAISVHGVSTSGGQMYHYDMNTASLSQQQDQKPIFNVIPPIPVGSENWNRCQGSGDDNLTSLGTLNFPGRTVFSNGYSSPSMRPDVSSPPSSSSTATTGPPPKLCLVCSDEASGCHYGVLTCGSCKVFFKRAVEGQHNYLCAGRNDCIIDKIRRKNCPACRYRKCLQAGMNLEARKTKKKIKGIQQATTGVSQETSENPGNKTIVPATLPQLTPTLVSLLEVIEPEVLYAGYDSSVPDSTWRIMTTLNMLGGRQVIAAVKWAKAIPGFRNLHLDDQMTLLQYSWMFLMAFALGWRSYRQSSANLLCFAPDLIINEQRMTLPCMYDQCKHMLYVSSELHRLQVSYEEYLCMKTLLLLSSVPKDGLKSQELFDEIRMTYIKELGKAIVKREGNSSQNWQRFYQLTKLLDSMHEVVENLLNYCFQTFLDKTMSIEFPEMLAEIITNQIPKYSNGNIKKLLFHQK
Chain of 3',5'-cyclic-AMP phosphodiesterase 4B (Homo sapiens) (Q07343 whole entry, looked up): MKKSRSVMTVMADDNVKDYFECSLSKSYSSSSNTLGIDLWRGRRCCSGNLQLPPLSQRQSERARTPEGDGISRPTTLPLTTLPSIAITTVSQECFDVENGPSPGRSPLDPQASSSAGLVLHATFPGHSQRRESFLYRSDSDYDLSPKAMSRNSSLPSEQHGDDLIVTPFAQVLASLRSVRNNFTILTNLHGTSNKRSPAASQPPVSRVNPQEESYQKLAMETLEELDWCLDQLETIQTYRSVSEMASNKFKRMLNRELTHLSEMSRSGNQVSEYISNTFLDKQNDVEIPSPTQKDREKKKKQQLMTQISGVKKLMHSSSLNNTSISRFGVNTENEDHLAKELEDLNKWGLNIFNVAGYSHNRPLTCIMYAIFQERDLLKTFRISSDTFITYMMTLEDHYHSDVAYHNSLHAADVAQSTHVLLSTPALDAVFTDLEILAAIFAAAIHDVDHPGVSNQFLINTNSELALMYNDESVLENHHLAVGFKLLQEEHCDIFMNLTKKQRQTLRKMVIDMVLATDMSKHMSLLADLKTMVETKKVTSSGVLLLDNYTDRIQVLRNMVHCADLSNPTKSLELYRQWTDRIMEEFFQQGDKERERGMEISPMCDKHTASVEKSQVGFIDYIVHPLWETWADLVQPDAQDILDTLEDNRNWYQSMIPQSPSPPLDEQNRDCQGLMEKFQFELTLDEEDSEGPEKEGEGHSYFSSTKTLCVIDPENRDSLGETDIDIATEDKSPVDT

As to `CCCC(=O)O[C@]1(C(=O)COC(C)=O)CC[C@H]2[C@@H]3C[C@H](F)C4=CC(=O)C=C[C@]4(C)[C@@]3(F)[C@@H](O)C[C@@]21C`, the Potency in assay [1] is 0.00371 µM (active).

Take `Cc1onc(-c2ccccc2)c1C(=O)N[C@@H]1C(=O)N2[C@@H]1SC(C)(C)[C@@H]2C(=O)O`: in assay [1], the Potency is > 20.6 µM.

With `CN=C(NC#N)Nc1ccc(C2=NNC(=O)C[C@@H]2C)cc1`, the compound was called inactive in assay [2].

Turning to `CCCCCCCC/C=C\CCCCCCCC(=O)O`, the results for the activity change, negative = cytotoxicity in [3] and in assay [8] were -2.98% and 16.2%, respectively. The outcome in [4], in assay [7], in assay [9], in assay [11], in assay [12] and in [13] was inactive. The outcome in assay [14], in [15], in [16], in assay [17], in assay [18] and in assay [19] was inactive. In addition, in assay [5], the Potency result is “inactive”. For the same compound, the viability change, negative = cytotoxic in assay [6] is 3.98%. Besides, the caspase-3 activation in [10] is 1.62%.

For the compound `CC(C)(C)C(=O)OCOC(=O)[C@@H]1N2C(=O)[C@@H](N=CN3CCCCCC3)[C@H]2SC1(C)C`, the compound was classed as inactive in assay [2].

As for `CC1=C(/C=C/C(C)=C/C=C/C(C)=C/CO)C(C)(C)CCC1`, the activity change, negative = cytotoxicity in assay [3] was -116% (active); in [8], -3.42%. In addition, the result in assay [9], in [11], in [12], in [13], in assay [14] and in [15] was inactive. Also, the call in assay [16], in assay [17] and in [19] was inactive.

Regarding `CC(C)=O`, the activity change, negative = cytotoxicity in assay [3] is -2.26%; in assay [8], -1.45%. Moreover, the outcome in assay [4], in assay [7], in assay [9], in assay [11], in [12] and in assay [13] was inactive. Also, the outcome in [14], in [15], in assay [16], in [17], in [18] and in assay [19] was inactive. In addition, the Potency result in [5] was “inactive”. Moreover, the viability change, negative = cytotoxic in assay [6] is -5.22%. Besides, the caspase-3 activation in assay [10] is -1.17%.

Take `CCOc1ccc2c(c1)C(C)=CC(C)(C)N2`: the activity change, negative = cytotoxicity in assay [3] is -9.52%; in [8], 9.89%. In addition, the call in [4], in assay [7], in assay [2], in assay [9], in assay [11] and in [12] was inactive. The call in [13], in assay [14], in assay [15], in assay [16], in assay [17] and in assay [18] was inactive. Besides, the call in assay [19] was inactive. The Potency result in [5] is “inactive”. Also, the caspase-3 activation in [10] is 15.7%.

For `COC(=O)CCC(=O)CN`, in assay [1], the Potency was > 20.6 µM.

Consider `CC(C)(C)NC(=O)[C@@H]1C[C@@H]2CCCC[C@@H]2CN1C[C@@H](O)[C@H](Cc1ccccc1)NC(=O)[C@H](CC(N)=O)NC(=O)c1ccc2ccccc2n1`, for which the compound was called inactive in assay [4], in assay [15] and in [19]. For the same compound, the Potency in [5] is 50.1 µM (active). Further, in assay [6], the viability change, negative = cytotoxic is -93.9% (active). The activity change, negative = cytotoxicity in [8] was -97.1% (active). Moreover, the caspase-3 activation in assay [10] is 116% (active).

Turning to `CC1(C)S[C@@H]2[C@H](NC(=O)[C@@H](NC(=O)N3CCNC3=O)c3ccccc3)C(=O)N2[C@H]1C(=O)O`, the Potency in assay [1] and in [20] was > 20.6 µM in each case. Also, in assay [2], the call was inactive.
